Records with an inconclusive call do not appear. Values without a mark were called inactive. The source made the active and inactive calls. Calls follow the shape of the full dose curve.
biological target: 5-hydroxytryptamine receptor 2A (Homo sapiens) (UniProt P28223); test: 5-hydroxytryptamine receptor 2A (HTR2A) small molecule antagonists, cell-based qHTS assay (AID 1963586); settings: HTR2A-CHO cells, DOI-induced calcium flux, fluorescence; series mostly up to 61.5 µM; activity, negative = inhibition: at the top concentration; also: nearly all actives have a fitted effect of over 45% in size
Text: National Center for Advancing Translational Sciences [NCATS]
Division of Preclinical Innovation [DPI]
U.S. Environmental Protection Agency [EPA]
National Institutes of Environmental Health Sciences [NIEHS]
National Toxicology Program [NTP]
U.S. Food and Drug Administration [FDA]
The HTR2A receptor is a subtype of the 5-HT2 receptor that belongs to the serotonin receptor family and is a G protein-coupled receptor (GPCR). The HTR2A-CHO cell line stably expressing human 5-hydroxytryptamine receptor 2A (HTR2A) can be used for screening antagonists of interactions between 5-HT2 and its ligands. The HTR2A-CHO calcium flux assay is a homogeneous fluorescence-based assay for detecting the intracellular calcium level using FDSS kinetic plate reader system.
Tox21 Assay Protocol Summary:
HTR2A-CHO cells were dispensed at 2000 cells/3uL/well in 1536-well black-clear bottom plates using a Multidrop Dispenser. After the assay plates were incubated at a 37 C/5% CO2 incubator for 18 h, 3 uL of Dye Loading Buffer was transferred to the assay plate by a Flying Reagent Dispenser. The assay plates were incubated at 37 C for 1h. For antagonist mode, 23 nL of compounds dissolved in DMSO, positive controls or DMSO only was transferred to the assay plate by a pin tool. After 5 min incubation at room temperature, 1.5 uL of 4-Iodo-2,5-dimethoxy-alpha-methylbenzeneethanamine hydrochloride (DOI) at 4nM was added to each well. The fluorescence intensity in the plates was measured using FDSS 7000EX kinetic plate reader for 3 min at 1 sec intervals.
% is scaled to controls: 0 for no effect and ±100 for the full control effect; potency is read from the fitted curve at half-maximal effect.

Sequence of 5-hydroxytryptamine receptor 2A (Homo sapiens) (P28223 whole entry, looked up): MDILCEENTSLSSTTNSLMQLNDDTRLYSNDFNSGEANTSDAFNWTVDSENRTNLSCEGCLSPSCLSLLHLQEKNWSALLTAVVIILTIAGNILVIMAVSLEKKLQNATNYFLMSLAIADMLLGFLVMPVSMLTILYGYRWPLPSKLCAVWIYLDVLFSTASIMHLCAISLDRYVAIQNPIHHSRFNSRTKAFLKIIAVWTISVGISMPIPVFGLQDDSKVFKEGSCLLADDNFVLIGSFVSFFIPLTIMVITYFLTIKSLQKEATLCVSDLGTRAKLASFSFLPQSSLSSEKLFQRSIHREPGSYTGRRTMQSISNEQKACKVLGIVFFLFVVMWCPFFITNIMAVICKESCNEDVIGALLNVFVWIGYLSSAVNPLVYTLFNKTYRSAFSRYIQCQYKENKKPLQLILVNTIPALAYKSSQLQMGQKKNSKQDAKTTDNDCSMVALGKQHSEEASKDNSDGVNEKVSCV

SMILES	Potency	activity, negative = inhibition
CC(C)(C)c1cc(O)c(C(C)(C)C)cc1O	14900 nM (active)	
NC(=O)c1ccccc1C(N)=O		2.69%
CC(C)(C)c1cc(CO)cc(C(C)(C)C)c1O		99.8%
NC(N)=NCCC[C@H](N)C(=O)O		19.6% [at 5.62 µM]
CCN(CC)c1ccc(C(=C2C=CC(=[N+](CC)CC)C=C2)c2cc(S(=O)(=O)O)ccc2S(=O)(=O)[O-])cc1		0.69% [at 28.5 µM]
CC(C)=CCCC(C)CCOC=O (stereo not given)		-6.36%
CC(C)N1C(=O)c2ccccc2C1=O		-1.63%
CNCc1cc(F)ccc1Oc1ccc(Cl)c(Cl)c1	266 nM (active)	
CCCCCCCCCCCCOC(C)=O	2110 nM (active)	
CC(=O)N(C)C	inactive	
CN1CC(=O)N2[C@H](c3ccc4c(c3)OCO4)c3[nH]c4ccccc4c3C[C@@H]2C1=O		19.1% [at 28.5 µM]
CNC(=S)NN		1.87%
O=C1C=CC(=O)N1c1ccc(Cc2ccc(N3C(=O)C=CC3=O)cc2)cc1	37500 nM (active)	
CCCCCOC(=O)CCCCC		11.9%
O=C1C=CC(=O)N1		6.26%
O=C(O)c1ccccc1Nc1cc(Cl)ccc1C(=O)O		13.3% [at 12.7 µM]
Cc1ccc(Cl)cc1N		5.88%
COC(=O)/C=C(\C)CCC=C(C)C		-11.3%
CC(C)CCCCCCN		-5.17%
NC(=O)N1C(=O)C(C(=O)c2cc(Cl)cs2)c2cc(F)c(Cl)cc21 (stereo not given)		-18.5%

SMILES	Potency	activity, negative = inhibition
S=C([S-])NCCNC(=S)[S-].[Mn+2]		42.3%
Cc1[nH]cnc1C[C@H]1CCc2c(C)c3ccccc3n2C1=O	1460 nM (active)	
CCN(CC)c1ccc2c(-c3ccccc3C(=O)O)c3ccc(=[N+](CC)CC)cc-3oc2c1		7.51%
C=C(C)[C@@H]1CC=C(C)C(=O)C1		11.9%
CCCCOCCOCCOCc1cc2c(cc1CCC)OCO2		34%
CN(C)[C@@H](CCOc1cccc2ccccc12)c1ccccc1	3260 nM (active)	
COC(=O)/C=C/C(C)=C\C=C\C(C)=C\C=C\C=C(C)\C=C\C=C(C)\C=C\C(=O)O		7.18%
C=CC(C)(CCC=C(C)C)OC(=O)CC(C)C (stereo not given)		-2.68%
CCCCNc1ccc(C(=O)OCCOCCOCCOCCOCCOCCOCCOCCOCCOC)cc1		-18% [at 28.5 µM]
CCCCCCCCCCl		-4.3%
CCO/C=C1\N=C(c2ccccc2)OC1=O		-5.8%
CCCCCCOC(=O)CCCCCCCC(=O)OCCCCCC		4.29%
Cc1ccc2ccc(Cl)cc2n1		3.57% [at 28.5 µM]
O=Cc1ccccc1Cl		-24.9%
CC/C=C/CCCCCCCCCCOC(C)=O		53.2%
COP(=O)(OC)OC(c1ccc(Cl)cc1)P(=O)(OC)OC (stereo not given)		6.18% [at 28.5 µM]
CCC(C)(CCC(C)C)C(=O)[O-].CCC(C)(CCC(C)C)C(=O)[O-].[Zn+2] (stereo not given)		1.85%
Cc1cc2nc3c(=O)[nH]c(=O)nc-3n(C[C@H](O)[C@H](O)[C@H](O)CO)c2cc1C	inactive	
CCC(C)(CN(C)C)OC(=O)c1ccccc1 (stereo not given)		-1.15% [at 28.5 µM]
CC[N+](CC)(CC(=O)Nc1c(C)cccc1C)Cc1ccccc1 (tested in a mixture with another compound)		2.49% [at 28.5 µM]
